Screens as filed in PubChem.
The list is not random: actives were taken first. Their share in the collection is about 32%.
CYP2C9 inh = blockers of cytochrome P450 2C9 activity – biochemical, luminescence, ADME assay, primary screen. 20% of 96,000 active. CYP2C9 Supersomes, luciferin-H conversion. AID 777, 2007. P11712. inhibition, % at 5 µM;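 active = blocking of liver enzyme CYP2C9 beyond about 50% at 5 µM, limit read from the data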
Target sequence (P11712 whole entry, looked up): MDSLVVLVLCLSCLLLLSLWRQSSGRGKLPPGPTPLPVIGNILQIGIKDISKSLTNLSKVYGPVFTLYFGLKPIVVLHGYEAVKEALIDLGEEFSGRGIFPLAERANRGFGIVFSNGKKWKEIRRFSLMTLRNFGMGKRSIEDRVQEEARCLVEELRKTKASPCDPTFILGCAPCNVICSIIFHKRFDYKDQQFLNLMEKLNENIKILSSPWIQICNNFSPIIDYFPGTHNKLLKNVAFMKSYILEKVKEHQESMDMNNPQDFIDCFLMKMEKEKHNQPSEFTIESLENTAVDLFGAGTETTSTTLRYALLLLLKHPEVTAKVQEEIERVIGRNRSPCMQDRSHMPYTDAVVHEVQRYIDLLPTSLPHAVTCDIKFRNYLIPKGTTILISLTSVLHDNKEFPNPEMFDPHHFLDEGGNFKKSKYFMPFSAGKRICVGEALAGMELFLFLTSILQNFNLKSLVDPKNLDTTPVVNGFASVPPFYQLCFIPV
CYP2C19 inhib = blockers of cytochrome P450 2C19 activity – biochemical, luminescence, ADME assay, primary screen | AID 778, 2007 | CYP2C19 Supersomes, luciferin-H EGE luminescence, 30 min | inhibition, % at 5 µM | P33261 | 21% of 96,000 active;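 active = CYP2C19 inhibition above a set limit at 5 µM in the primary screen, cut at about 50% in these data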;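 note: plate controls were negative control wells for no effect and 2.5 mM tranylcypromine positive control for full effect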
PostGolgi yeast = phenotypic screen on post-Golgi transport, primary screen; inhibition, % at 10 µM; post-Golgi transport phenotypic cell assay; AID 739, 2007; 0.9% of 98,000 active;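 note: yeast cells grown in 1536-well plates; yeast grown about 18 h at 30C before absorbance read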
CYP2C19 act = human CYP2C19 activators, primary screen, biochemical, luminescence. Cytochrome P450 2C19 (Homo sapiens), P33261. recombinant CYP2C19, luciferin-H EGE luminescence; stronger effect = higher value; 0 = fully inhibited enzyme, 1 = untreated enzyme. activation factor at 5 µM. 96,000 tested, under 10 active. AID 1025, 2008;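 active = activation factor of at least 2 at 5 µM in the primary screen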;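 note: 0 = wells with 2.5 mM tranylcypromine and 1 = vehicle-only wells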
CYP2C9 activ = human CYP2C9 activators, primary screen, biochemical, luminescence. Cytochrome P450 2C9 (Homo sapiens), P11712. recombinant CYP2C9, luciferin-H conversion; stronger effect = higher value; factor 1 = untreated enzyme, 0 = blocked. activation factor at 5 µM. 1.4% of 96,000 active. AID 1024, 2008;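 active = activation factor of 2 or more for CYP2C9 at a 5 µM dose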;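 note: 0 = sulfaphenazole-blocked wells and 1 = vehicle-only wells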
PostGolgi ctrl = growth inhibition of yeast control strain, primary screen, counter-screen for post-Golgi transport modulator project | efflux-deficient yeast background strain, growth absorbance A615, 16 h | inhibition, % at 10 µM | 5% of 98,000 active | AID 738, 2007
An asterisk follows results filed as active; . = no result given. Cut-off read from the data, not from the text of the source, unless noted: active = inhibition above about 30%; inactive = the rest.

SMILES	CYP2C9 inh	CYP2C19 inhib	PostGolgi yeast	CYP2C19 act	CYP2C9 activ	PostGolgi ctrl
COC(=O)c1sc(NC(=O)Cc2cccs2)nc1C	57*	43	4	0.6	0.4	4
CCOC(=O)CN(C(=O)c1ccccc1)c1ccccc1C	30	19	-5	0.8	0.7	23
CCOCCCNC(=O)C(NC(=O)c1cnccn1)c1ccc(C)cc1 (configuration not stated)	-3	59*	-1	0.4	1	-9
COCCCNC(=O)CN(c1ccc(OC)cc1)S(=O)(=O)c1ccc(NC(C)=O)cc1	36	40	-8	0.6	0.6	-6
O=C(Nc1ccc(Cl)cc1)C1=Cc2ccccc2OC1	10	29	-2	0.7	0.9	18
O=c1cc(CN2CCN(C/C=C/c3ccccc3)CC2)c2cc(O)ccc2o1	35	18	2	0.8	0.7	2
Cc1cc([N+](=O)[O-])ccc1NCc1ccc2ccccc2c1	77*	36	-6	0.6	0.2	-9
CN1CCN(NC(=O)c2cc([N+](=O)[O-])cc([N+](=O)[O-])c2)CC1	2	-5	-7	1	1	9
c1csc(-c2nn3c(-c4ccncc4)nnc3s2)c1	32	36	.	0.6	0.7	.
CCOC(=O)c1nn(-c2ccc(C)cc2)cc1O	31	61*	7	0.4	0.7	-6
O=C(c1ccc(NC2=NC3CS(=O)(=O)CC3S2)cc1)N1CCc2ccccc2C1 (configuration not stated)	-1	4	8	1	1	5
Cc1ccccc1NCc1ccccc1O	25	59*	2	0.4	0.8	-2
COC(=O)C1=CNC=C(C(=O)OC)C1c1ccc(Cl)cc1	75*	75*	-3	0.3	0.3	13
CC1CCCN(C(=O)c2ccc3c(=O)n(Cc4ccc5c(c4)OCO5)c(=S)[nH]c3c2)C1 (configuration not stated)	45	40	-1	0.6	0.5	47*
Cc1cc(N)ccc1-n1c(C)ccc1C	36	53*	-4	0.5	0.6	25
Cc1ccc(OCC(O)Cn2c3ccccc3c3ccccc32)cc1 (configuration not stated)	60*	63*	-1	0.4	0.4	41*
Cc1cc(OCC(=O)Nn2cnnc2)c(C)cc1Br	90*	99*	3	0	0.1	6
C=CCNCc1cccn1-c1ccccc1	3	8	-1	0.9	1	34*
Cc1ccc(Cn2nnc3c(=O)[nH]c(C4CCN(S(=O)(=O)c5ccc(C)cc5)CC4)nc32)cc1	98*	78*	6	0.2	0	8
CCOC(=O)c1nnn(-c2nonc2N)c1CN1CCCCCC1	0	-2	-1	1	1	16
COc1ccc(C(=O)NC(Cc2ccccc2)c2ccc3c(c2)OCCCO3)cc1 (configuration not stated)	57*	21	-4	0.8	0.4	8
CCCCc1cc(=O)oc2cc(OCc3cc(OC)c(OC)c(OC)c3)c(Cl)cc12	2	14	-1	0.9	1	-1
COc1ccc(C2(CNC(=O)c3ccco3)CCOCC2)cc1	19	4	3	1	0.8	0
COc1ccc(C(O)c2nccn2Cc2ccccc2)cc1 (configuration not stated)	7	56*	-6	0.4	0.9	23
Cc1ccccc1Cn1ccc(NC(=O)c2cnn3cccnc23)n1	50*	45	5	0.5	0.5	3
SMILES	CYP2C9 inh	CYP2C19 inhib	PostGolgi yeast	CYP2C19 act	CYP2C9 activ	PostGolgi ctrl
CCCc1nnc(SCC(=O)N2CCCCC2)n1CCCOC	-15	-14	0	1.1	1.1	3
C=C(C)CSc1nc2c(c(=O)[nH]c(=O)n2C)n1CCC(C)C	70*	27	-4	0.7	0.3	21
COc1ccc(Cl)cc1NC(=O)CSc1nnc(-c2ccncc2)n1CC1CCCO1 (configuration not stated)	49	60*	5	0.4	0.5	6
O=C(Cc1c[nH]c2ccccc12)OCC(=O)c1ccccc1	-120	23	1	0.8	2.2*	10
CCOC(=O)N1CCN(c2ccccc2O)CC1	27	36	8	0.6	0.7	13
COCCNC(=O)c1ccc(CS(=O)(=O)c2ccc(Cl)cc2)o1	15	10	10	0.9	0.8	10
Nc1ccc(Nc2ccncc2[N+](=O)[O-])cc1	41	20	-4	0.8	0.6	7
COC(=O)c1[nH]c2ccc(Cl)cc2c1NC(=O)CN1CCc2cc(OC)c(OC)cc2C1	89*	87*	4	0.1	0.1	31*
O=C1c2ccccc2C(=O)N1CC(O)COCc1ccccc1 (configuration not stated)	-1	81*	5	0.2	1	-2
O=C(c1ccc([N+](=O)[O-])cc1)N(Cc1ccc(Cl)cc1)N1C(=O)CCCC1=O	12	51*	-1	0.5	0.9	24
CCNc1nc(N)nc(Oc2ccc(OCCOc3ccc(Cl)cc3Cl)nn2)n1	80*	94*	1	0.1	0.2	7
CC(NC(N)=O)C(=O)OCc1ccc(Cl)cc1Cl (configuration not stated)	-41	43	-3	0.6	1.4	1
COc1ccc(CCNS(=O)(=O)c2cccc(C(=O)O)c2)cc1OC	10	6	-9	0.9	0.9	18
Cc1cc(C)n(-c2nc3sc4c(c3c(=O)[nH]2)CCCC4)n1	8	8	99*	0.9	0.9	98*
CN1CCCC(C(=O)C(C#N)c2ccccc2)C1 (configuration not stated)	-8	8	-2	0.9	1.1	22
CC(C)(C)OC(=O)N1Cc2ccccc2C[C@H]1C(=O)O	-5	-14	7	1.1	1	1
Cc1ccccc1Cn1cc(NC(=O)CSc2nc3c(c(C(F)(F)F)n2)CCc2ccccc2-3)cn1	81*	30	13	0.7	0.2	1
Cc1ccc(Cn2ccc(NC(=O)c3cc(-c4ccc(Cl)cc4)on3)n2)cc1	22	5	10	1	0.8	11
CC1CCN(c2c(NCc3ccc(C(=O)N4c5ccccc5CC4C)cc3)c(=O)c2=O)CC1 (configuration not stated)	.	.	1	.	.	-4
